Source: PubChem BioAssay AID1347426 (Functional Genomics Laboratory (NCATS/FGL), 2020)
In all, about 31,000 sequences went through this assay and about 1,400 (4.5%) were called active. The entries come from a sample that favours actives as a whole. Unmarked numbers belong to inactive results.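 The calls were made as follows: active = median seed-adjusted z-score above 1 or below -1; inactive = the rest.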

Test: Novel Modifiers of Survival Motor Neuron (SMN) Protein: Gene Identification via Genome-wide siRNA Screen;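 also: luminescence tracks full-length SMN protein made from the SMN2 reporter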
Settings: HEK293T SMN2-luciferase reporter, siRNA knockdown, 72 h; actives lie on both sides
Summary of the method: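 Each of three siRNAs per gene is reverse-transfected (1 pmol) into reporter HEK293T cells whose luciferase output tracks SMN protein level. After 72 h culture, ONE-Glo luminescence is control-normalized, log10-transformed and MAD-standardized; Common Seed Analysis deprioritizes seed-driven hits.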
In the case of AGUAUACGCUGCCCUCAUATT against RNASE3, the median seed-adjusted z-score is reported as 0.588. With GCUCAUAAAUGAGAAGCUATT against PCDHB16 the median seed-adjusted z-score was -0.523. GGAAGUAUCAGAUCUUGAATT against CYFIP2 showed a median seed-adjusted z-score of -0.322. For GAGUGACUGUAGAGCCUCATT against GCS1, the median seed-adjusted z-score was 0.819. For GCAAUUGAAUAUUGGAGUUTT against MED17, the median seed-adjusted z-score was -2.06 (active). In the case of GUUCUGCCCUCAUACCCUUTT against IL9R, the median seed-adjusted z-score is reported as -1.33 (active). In the case of GCACUAGCAGAGUCCGAAATT against OPRK1, the median seed-adjusted z-score is reported as -1.08 (active). For GCACGACGACAAUAUCAUUTT against PEX3, the median seed-adjusted z-score was 0.142. For GGCUCAAUGUGGACUACAATT against HS3ST1, the median seed-adjusted z-score was 1.21 (active). For GGAGAUCUAUUCAAUGGGATT against SRPK1, the median seed-adjusted z-score was 0.37. GCAUGAGUAUCUAUGACGATT against ATP5C1 gave a median seed-adjusted z-score of -0.0179. Work on GCUCGGUGGUUGAUAAUCATT against SLC22A10 yielded a median seed-adjusted z-score of -0.0897. In the case of GGCAAAAAGCUGACUGAGATT against GPD1, the median seed-adjusted z-score is reported as 0.558. CCCAAUCAGUAAGAACCAATT against CEACAM1 showed a median seed-adjusted z-score of -0.211. Work on CAGACUGAAGGGUUCCGAATT against MLH3 yielded a median seed-adjusted z-score of 0.228. With CCCUUACUACAACUACAAATT against ZBTB38 the median seed-adjusted z-score was 0.448. Work on GCUAGAACGGGAACGAAGATT against NEK10 yielded a median seed-adjusted z-score of -0.0464. For GCAUAGAAGGCUUCACGAATT against PLCH1, the median seed-adjusted z-score was -0.00634. Work on UCAUCACAGCGGUACUGUATT against ITGAX yielded a median seed-adjusted z-score of -0.0677. CCAUCGUUCUGGGAAUUCUTT against CD6 gave a median seed-adjusted z-score of -0.33. In the case of GCUUUAGAGUUCCAUAUGATT against PIK3CG, the median seed-adjusted z-score is reported as 0.576. With GGACUUACCUCAAUCAGAUTT against ZDHHC13 the median seed-adjusted z-score was -0.381. With GCAUUCACCAGAACGAGAATT against RIMS1 the median seed-adjusted z-score was 0. GGAUUACUCUUUUGGUGCATT against IRF5 showed a median seed-adjusted z-score of -0.146. With CACUGAAUGUGAGAGCUGUTT against HRC the median seed-adjusted z-score was 1.06 (active). Work on CUUCAUCUUUUACACCAUUTT against SLC35B2 yielded a median seed-adjusted z-score of -0.313. GGCUGUAUCACAUCGGUUATT against CCR2 gave a median seed-adjusted z-score of -0.00107. With AAAUUCCCGUCAUUGAAAATT against SNRPA1 the median seed-adjusted z-score was -2.71 (active). With UGAAGAUGAUUGUCCUUAUTT against VAMP8 the median seed-adjusted z-score was -0.184. Sequence UGUUGUACCUCUAAUGUCATT against GPR172B has a median seed-adjusted z-score of 0.184.
